# Test results: PubChem BioAssay (NCATS)
# Results filed as inconclusive are left out. A call without a number means that no potency is given here. A number with no mark means an inactive call. Activity calls are given as the source filed them. Calls follow the shape of the dose curve; as a rule, active = well fitted inhibition curve with a large enough effect; inconclusive = small, poorly fitted or top-dose-only effect; inactive = flat fitted curve, though single readings scatter.
# What was measured:
# [1] = molecular target: Calcium and integrin-binding protein 1 (Homo sapiens) (UniProt Q99828); assay: Primary qHTS for Identification of Calcium Integrin Binding Protein 1 (CIB1) Competitor (AID 1508620);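 also: GST tagged CIB1 binding a fluorescein labelled alphaIIb integrin peptide tracer; top concentration of the series differs between compounds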
# How it was run: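 CIB1-GST (1 uM final) and compound incubated 15 min at room temperature before adding FITC-alphaIIb peptide tracer (100 nM final). Competition for binding read by fluorescence polarization (ex 480, em 540) after another 15 min at room temperature.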
# [2] = Primary qHTS for inhibitors of nuclear receptor binding SET domain protein 2 (NSD2) in an isogenic RCH-ACV NSD2 p.E1099K mutant (9B) (AID 1645876); also: nearly all actives have a fitted effect of over 70% in size; also: potency is read from the fitted curve at half-maximal effect
# Chain of Calcium and integrin-binding protein 1 (Homo sapiens) (Q99828 whole entry, looked up): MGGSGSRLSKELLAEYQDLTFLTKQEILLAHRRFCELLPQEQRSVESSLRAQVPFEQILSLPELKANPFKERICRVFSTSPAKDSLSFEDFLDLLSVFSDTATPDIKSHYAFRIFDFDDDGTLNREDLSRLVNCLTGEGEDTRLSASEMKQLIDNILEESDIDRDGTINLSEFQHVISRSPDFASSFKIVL
smiles,measurement,setting,value
COC(=O)[C@@]12C(=O)C(C)C(=O)[C@]1(C)C(C)=C[C@H]1[C@]3(C=O)CC[C@H](OC(C)=O)C(C)(C)[C@H]3CC[C@@]12C (stereo partly specified),Potency,[1],inactive
same,Potency,[2],inactive
C/C=C(\C)C(=O)OC1C(C)OC(OC2C(C)OC(OC3CCC4(C)C(=CCC5C4CCC4(C)C(C(C)OC6OC(COC7OC(CO)C(O)C(O)C7O)C(O)C(O)C6O)CCC54O)C3)CC2OC)C(O)C1OC (stereo unspecified),Potency,[1],inactive
same,"activity change, negative = viability loss",[2],-3.12% [at 9.23 µM]
CC(CCc1ccc(O)cc1)O[C@@H]1O[C@H](CO[C@H]2OC[C@](O)(CO)[C@H]2O)[C@@H](O)[C@H](O)[C@H]1O (stereo partly specified),Potency,[1],inactive
same,Potency,[2],inactive
CC(=O)O[C@H]1C[C@@H](OC(C)=O)C(C)(C)C2C[C@@H](O)[C@]3(C)C(CC[C@@]4(C)[C@H](C5=CC(=O)OC5O)C[C@H]5O[C@]543)[C@]21C (stereo partly specified),Potency,[1],inactive
same,Potency,[2],inactive
CN[C@H]1[C@H](O)[C@H](O[C@@H]2[C@@H](O)[C@H](O[C@H]3O[C@H]([C@H](C)O)[C@@H](O)[C@H](O)[C@H]3N)[C@@H](N)C[C@H]2N)OC[C@@]1(C)O,Potency,[1],inactive
same,Potency,[2],inactive
CN1[C@@H]2CC[C@H]1CC(OC(=O)C1C=Nc3ccccc31)C2 (stereo partly specified),Potency,[1],inactive
same,Potency,[2],inactive
C[C@@]1(C(=O)O)CC[C@]2(C)CC[C@]3(C)C4=CC(=O)c5cc(O)c(O)cc5[C@]4(C)CC[C@@]3(C)[C@@H]2C1,Potency,[1],inactive
same,Potency,[2],inactive
COC1CC(OC2CCC3(C)C(=CCC4C3CCC3(C)C(C(C)OC5OC(COC6OC(CO)C(O)C(O)C6O)C(O)C(O)C5O)CCC43O)C2)OC(C)C1OC1OC(C)C(O)C(OC)C1O (stereo unspecified),Potency,[1],inactive
same,outcome,[2],inactive [at 9.23 µM]
COC(=O)C1(C)CCC(=O)C2(C)c3c(O)cc(C(C)C)cc3C(O)C(OC(C)=O)C12 (stereo unspecified),Potency,[1],inactive
same,Potency,[2],inactive
CO[C@@H]1[C@H](O)[C@@H](O[C@@H]2C[C@H]3CC[C@@H]4C(CC[C@]5(C)[C@@H](C6=CC(=O)OC6)CC[C@]45O)[C@@]3(C)[C@H](O)C2)O[C@H](C)[C@@H]1O[C@@H]1O[C@H](CO)[C@@H](O)[C@H](O)[C@H]1O (stereo partly specified),Potency,[1],inactive
same,Potency,[2],0.121 µM (active)
COC1CC(OC2CCC3(C)C(CCC4C3CCC3(C)C(C5=CC(=O)OC5)C(OC(C)=O)CC43O)C2)OC(C)C1OC1OC(CO)C(O)C(O)C1O (stereo unspecified),Potency,[1],inactive
same,Potency,[2],0.483 µM (active)
COc1c(C(C)C)cc2c(c1O)[C@@]1(C(=O)O)CCCC(C)(C)C1CC2 (stereo partly specified),Potency,[1],inactive
same,Potency,[2],inactive
CO[C@H]1[C@H](O)[C@H](O[C@H]2CC[C@]3(C)C4CC[C@]5(C)[C@H](C6=CC(=O)OC6)CC[C@]5(O)C4CC[C@@H]3C2)O[C@@H](C)[C@@H]1O (stereo partly specified),Potency,[1],inactive
same,Potency,[2],0.0224 µM (active)
CN1[C@H]2C[C@H](OC(=O)[C@H](CO)c3ccccc3)C[C@@H]1[C@@H](O)C2,Potency,[1],inactive
same,Potency,[2],inactive
N#CC(OC1OC(COC2OC(CO)C(O)C(O)C2O)C(O)C(O)C1O)c1ccccc1 (stereo unspecified),Potency,[1],inactive
same,Potency,[2],inactive
C[C@@]12C[C@@H](c3ccoc3)OC(=O)C1CC[C@]1(C)[C@H]2[C@H]2C=C[C@]1(O)C(=O)O2 (stereo partly specified),Potency,[1],inactive
same,Potency,[2],inactive
COc1cc(C(=O)O[C@H]2[C@@H]3C=CO[C@@H](O[C@@H]4O[C@H](CO)[C@@H](O)[C@H](O)[C@H]4O)[C@@H]3[C@@]3(CO)O[C@@H]23)ccc1O,Potency,[1],inactive
same,Potency,[2],inactive
COC1=CC(=O)O[C@@H](CCc2ccccc2)C1,Potency,[1],inactive
same,Potency,[2],inactive
CCCN1CCO[C@H]2c3cc(O)ccc3OC[C@@H]21,Potency,[1],inactive
same,Potency,[2],inactive
C/C=C(\C)C(=O)O[C@H]1[C@H](OC(C)=O)[C@]2(CO)[C@H](O)[C@H](O)[C@]3(C)C(=CCC4[C@@]5(C)CC[C@H](O[C@@H]6O[C@H](C(=O)O)[C@@H](O)[C@H](O[C@@H]7OC[C@H](O)[C@H](O[C@@H]8OC[C@H](O)[C@H](O)[C@H]8O)[C@H]7O)[C@H]6O[C@@H]6O[C@H](CO)[C@@H](O)[C@H](O)[C@H]6O)C(C)(C)C5CC[C@]43C)[C@@H]2CC1(C)C (stereo partly specified),"activity change, negative = inhibition",[1],1% [at 12.4 µM]
same,"activity change, negative = viability loss",[2],-4.86% [at 9.23 µM]
CN1C(=O)c2ccccc2NC(=O)[C@]12O[C@@H]2c1ccccc1,Potency,[1],inactive
same,Potency,[2],inactive
CN1CCCC1CCOC(c1cc2nccc(C(=O)O)c2[nH]1)c1ccccc1Cl (stereo unspecified),Potency,[1],inactive
same,Potency,[2],inactive
COC1CC(O[C@H]2CC[C@@]3(C)C(=CCC4C3C(O)[C@@H](O)[C@]3(C)[C@@H](C(C)=O)CC[C@]43O)C2)OC(C)C1OC1CC(OC)C(OC2OC(C)C(O)C(O)C2O)C(C)O1 (stereo partly specified),Potency,[1],inactive
same,"activity change, negative = viability loss",[2],-2.91% [at 9.23 µM]
